The values that follow come from PubChem BioAssay (Tox21).

Records with an inconclusive call do not appear. Calls of active or inactive are those of the source. Calls follow the shape of the dose curve; as a rule, active = well fitted cell-killing curve with a large enough effect in the repeat runs; inconclusive = weak or mixed curves, or effect the other way; inactive = flat fitted curve, though single readings scatter. Where a SMILES comes first, the peptide text is derived from it. [ ]: non-standard residue; d: D form. pGlu = O=C1CC[C@@H](C(=O)O)N1
% is scaled to controls: 0 for no effect and ±100 for the full control effect.

A short description of the experiment: qHTS RealTime-Glo MT Cell Viability Assay in HepG2 cells - 40 hour (AID 1224870). Also: nearly all actives have a fitted effect of over 50% in size. The note with it: RealTime-Glo luminescence; series mostly up to 76.8 µM; activity change, negative = cytotoxic: at the top concentration. The procedure, abridged:
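HepG2 cells mixed with RealTime-Glo MT reagents (NanoLuc plus cell-permeant prosubstrate) were seeded at 600 cells/well, incubated 5 h at 37 C/5% CO2, then pinned with compounds in DMSO; nonlytic luminescence tracked viability during 40 h treatment.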
Background: Quantitative high-throughput screening tests each substance at several concentrations.
Regarding `Clc1cc(Cl)c(Cl)nc1Cl`, the “activity change, negative = cytotoxic” value was -2.2% (inactive).
In the case of `C[C@@H]1CCC[C@H](C)N1` it was 1.94% [at 35.3 µM] (inactive); in that of `CCOC(=O)OC(C)OC1=C(C(=O)Nc2ccccn2)N(C)S(=O)(=O)c2ccccc21` (configuration not stated), 5.44% [at 35.3 µM] (inactive); in that of `O=C(O)CC(C(=O)O)S(=O)(=O)O` (configuration not stated), 2.66% (inactive).
For `[O-][n+]1cccc(CO)c1` the value was 1.12% [at 35.3 µM] (inactive); for `CC(=O)c1ccccc1[N+](=O)[O-]`, 0.994% (inactive); for `Cc1cccc(C)c1NC(=O)CC12CCCN1CCC2`, -1.77% [at 35.3 µM] (inactive).
For `OCCCCCO` the value was 1.1% (inactive).
Consider `CC(COc1ccccc1)NN` (configuration not stated), for which the “activity change, negative = cytotoxic” value was 0.502% [at 35.3 µM] (inactive).
For `NS(=O)(=O)Cc1noc2ccccc12` the value was 1.05% [at 35.3 µM] (inactive); for `Cc1cc(C)c(N=Nc2c(O)c(S(=O)(=O)O)cc3cc(S(=O)(=O)O)ccc23)cc1C`, -8.96% [at 6.97 µM] (inactive); for `Nc1c2c(nc3c1CCC3)CCCC2`, -2.11% [at 35.3 µM] (inactive).
For `O=S(=O)(O)c1cccc2c(S(=O)(=O)O)cccc12` the value was 2.1% (inactive); for `CCCCCCCCN1CCCC1=O`, 0.892% (inactive); for `CNCC(O)c1ccc(O)c(O)c1` (configuration not stated), -9.08% [at 35.3 µM] (inactive).
For `O=S(=O)(O)c1cccc(S(=O)(=O)O)c1` the value was 0.645% (inactive).
`CCCO[Si](OCCC)(OCCC)OCCC`: the “activity change, negative = cytotoxic” value was -4.14% (inactive).
In the case of `CC[C@H]1OC(=O)[C@H](C)[C@@H](O[C@H]2C[C@@](C)(OC)[C@@H](O)[C@H](C)O2)[C@H](C)[C@@H](O[C@@H]2O[C@H](C)C[C@H](N(C)C)[C@H]2O)[C@](C)(OC)C[C@@H](C)C(=O)[C@H](C)[C@@H](O)[C@]1(C)O` it was 0.352% (inactive); in that of `C=CCCCCCCCCC(=O)OCC`, -0.147% (inactive).
For `CO[Si](C)(OC)c1ccccc1` the value was 2.17% (inactive); for `C=CCCC(=O)O`, 1.51% (inactive); for `O=Cc1cccc(Br)c1`, -1.31% (inactive).
Regarding `CN1C(C)(C)CC(O)CC1(C)C`, the “activity change, negative = cytotoxic” value was 1.05% (inactive).
In the case of `Clc1cc(Cl)cc(Cl)c1` it was -0.559% (inactive); in that of `CCOC(=O)COC(=O)c1ccccc1C(=O)OCC`, 0.218% (inactive); in that of `CC1=NN(c2cccc(S(=O)(=O)O)c2)C(=O)C1`, 0.291% (inactive).
For `CN1CCC(=C2c3ccccc3CCc3cccnc32)CC1` the value was -0.721% [at 35.3 µM] (inactive).
For `Cc1nc(C2CCCCC2)c(-c2ccc(S(N)(=O)=O)c(F)c2)o1` the value was -3.53% [at 35.3 µM] (inactive); for `Nc1ccn([C@@H]2O[C@H](CO)[C@@H](O)C2(F)F)c(=O)n1`, -4.06% [at 35.3 µM] (inactive); for `CCCCCCC1CCC(=O)O1` (configuration not stated), 0.838% (inactive).
For the molecule `C=COCC1CCC(COC=C)CC1` (configuration not stated), the “activity change, negative = cytotoxic” value was 4.25% (inactive).
For `CC1(C)OC[C@@H](COC(=O)CCc2ccc(OC[C@@H](O)CNCCNC(=O)N3CCOCC3)cc2)O1` the value was 0.312% [at 35.3 µM] (inactive); for `CC(=O)Oc1cccc(C)c1`, 3.13% [at 35.3 µM] (inactive); for `CCC(C(=O)NC(=O)NC(C)=O)c1ccccc1` (configuration not stated), -2.81% [at 35.3 µM] (inactive).
`O=C(O)CCCC[P+](c1ccccc1)(c1ccccc1)c1ccccc1`: the “activity change, negative = cytotoxic” value is -0.0569% [at 35.3 µM] (inactive).
For `CCCCOCCOC(=O)CCCCCCCCC(=O)OCCOCCCC` the value was 1.98% (inactive); for `CCNC(=O)[C@@H]1CCCN1C(=O)[C@H](CCCN=C(N)N)NC(=O)[C@H](CC(C)C)NC(=O)CNC(=O)[C@H](Cc1ccc(O)cc1)NC(=O)[C@H](CO)NC(=O)[C@H](Cc1c[nH]c2ccccc12)NC(=O)[C@H](Cc1cnc[nH]1)NC(=O)[C@@H]1CCC(=O)N1` ([pGlu]HWSYGLRP-NHEt), 0.86% [at 35.3 µM] (inactive).
